# PubChem BioAssay AID1508624 (National Center for Advancing Translational Sciences (NCATS), 2021)
# The whole screen tested about 48,000 compounds, of which about 120 (0.25%) were called active. Another 4% or so got no clear call; they are omitted. Many of the other results were omitted from the sample, so actives are more common in it than they were. A number with no mark means an inactive call. Calls follow the shape of the dose curve; as a rule, active = well fitted activation curve with a large enough effect; inconclusive = small, poorly fitted or top-dose-only effect, or another doubt; inactive = no such curve, though single readings can be large or run the other way.
# Test: Primary qHTS for Identification of Small Molecule Activators of Huntingtin-Antisense Promoter Activity; also: nearly all actives have a fitted effect of over 55% in size
# Settings: HEK293 HTT-AS promoter firefly luciferase reporter, 24 h; series mostly up to 57.5 µM; activity change, positive = activation: at the top concentration
# Excerpt: Assay Provider: Russell L. Margolis M.D.
# Department Neurology, Johns Hopkins University School of Medicine, Baltimore, MD
# Huntington's Disease (HD) is a neurodegenerative disorder caused by a CAG repeat expansion in exon 1 of huntingtin (HTT). While there are currently no disease-modifying treatments for HD, recent efforts have focused on development of nucleotide-based therapeutics to lower HTT expression. As an alternative to siRNA or oligonucleotide methods, we hypothesized that suppression of HTT expression might be accomplished by small molecules that either (1) directly decrease HTT expression by suppressing HTT promoter activity or (2) indirectly decrease HTT expression by increasing the promoter activity of HTT-AS, the gene antisense to HTT that appears to inhibit expression of HTT.
# We developed and employed a high throughput screen for modifiers of HTT and HTT-AS promoter activity using luminescent reporter HEK293 cells; of the 52,041 compounds tested, we identified 898 replicable hits. We used a rigorous stepwise approach to assess compound toxicity and the capacity of the compounds to specifically lower huntingtin protein in 5 different cell lines, including HEK293 cells, HD lymphoblastoid cells, mouse primary neurons, HD iPSCs differentiated into cortical-like neurons, and HD hESCs. We found no compounds which were able to lower huntingtin without lowering cell viability in all assays, though the potential efficacy of a few compounds at non-toxic doses could not be excluded.
# SEQUENCE No. (1, 2, 3, etc.); […] (e.g., Cells, Incubation, Reagent, etc.); VALUE and DESCRIPTION.
# 1; Reagent; 4 uL; 2,500 Hek293 luciferase reporter cells per wells
# 3; Compound; 23 nL; Control inhibitor / compound library
# 5; Reagent; 2.5 uL; Firefly Luc reagent; Dual-Glo Luciferase Reporter Assay System (Promega)
# 6; Time; 10 min; room temperature incubation
# 7; Detection; Luminescence; FLuc
# NOTES (numbers refer to sequence above)
# 1; High-throughput screening, measuring luminescence from a Hek293 luciferase reporter, was performed in 1,536 well white-walled tissue-culture treated plates. 2,500 cells were plated in 4 µL of Opti-MEM per well using a Multidrop Combi Reagent Dispenser (ThermoFisher).
# 2; Assay plates were cultured for 24 hours.
# 3; Control inhibitor (PTC124; final concentration of 50 uM) and compound library (at final concentrations of 460 nM - 57.5 uM) were added to the assay plate using the Kalypsis Pintool Robotic System equipped with 1536 pinheads.
# 4; Cells were then incubated for 24 hours at 37 degrees C prior to luminescence measurements.
# 5; In all cases, luminescence was measured using the Dual-Glo Luciferase Reporter Assay System (Promega) following the manufacturer's instructions.
# 6; Room temperature incubation.
# 7; Luminescence signal was obtained using the PerkinElmer ViewLux plate reader. Results were normalized to vehicle control (0% activity) and zero RLU (-100% activity).
# Potency is read from the fitted curve at half-maximal effect.
SMILES,"activity change, positive = activation",Potency
Cc1ccc(N2CC(NC(=O)Cc3cccs3)CC2=O)cc1 (stereo not given),-7.5%,–
Cc1ccc(-c2cnc(NCc3ccc(C(C)C)cc3)n2C)cc1,-15.5%,–
CCCOc1ccc(-c2cccc(NS(=O)(=O)c3ccccc3)c2)nn1,-27.3%,–
COc1cccc(CNC(=O)Cn2ncn3c(cc4ccccc43)c2=O)c1,4.19%,–
CCCCOc1ccc(C(=O)Nc2cccc(-c3nc4ccccc4o3)c2C)cc1,-12.4%,–
COc1ccc(CCNC(=O)Cn2c(=O)cc(C(F)(F)F)c3c(C)nn(C)c32)c(OC)c1,-7.62%,–
COc1cc(-c2cc3n(C)c(C)c(CCC(=O)Nc4ccc(F)cc4)c(=O)n3n2)cc(OC)c1OC,-7.63%,–
COc1cc(C(=O)Nc2ccc(OCc3cc(=O)n4ccc(C)cc4n3)cc2)cc(OC)c1OC,-0.483%,–
CCOc1cc(CNC(=O)c2sc3ncnc(N(C)C4CCCCC4)c3c2C)ccc1OC,-35.7%,–
CCOc1ccccc1C(=O)NCc1ccc2c(c1)CCN2C(=O)c1ccc(F)cc1,-1.69%,–
COc1ccc(Cn2ccnc2SCC(=O)NCc2ccco2)cc1,1.47%,–
COc1ccc(NC(=O)CCCc2nnc3n(CCC(C)C)c(=O)c4sccc4n23)c(OC)c1,-3.2%,–
Cc1ccc(Cl)cc1N1CCN(C(=O)c2cn(C)c3ccc(S(=O)(=O)N(C)C4CCCCC4)cc3c2=O)CC1,0.244%,–
Cc1cccc(N2CCN(c3ccc(C(=O)O)cc3NC(=O)c3ccccc3F)CC2C)c1 (stereo not given),-19.7%,–
O=C(NC1CCCCC1)c1ccc(Cn2c(SCc3ccccc3)nc3cccnc32)cc1,-5.82%,–
COc1ccc(OC)c(-c2noc(N3CCN(c4cc(Cl)ccc4C)CC3)n2)c1,-30%,–
CCOC(=O)c1cccc(NC(=O)c2cc(S(=O)(=O)N3CCCC(C)C3)cn2C)c1 (stereo not given),-36.2%,–
Cc1ccc(-c2nnc(SCc3ccccc3C)o2)cc1,–,14.1 µM (active)
Cc1ccc(CN2C(=O)SC(Nc3ccccc3)C2=O)cc1 (stereo not given),-13.4%,–
O=C(C1CC1)N1CCc2cc(Br)cc(S(=O)(=O)N3CCN(c4ccccc4F)CC3)c21,-14.5%,–
Cc1cc2c(cc1S(=O)(=O)CCC(=O)Nc1ccc(OC(F)(F)F)cc1)OCC(=O)N2,-17.4%,–
Cc1ccccc1CCNC(=O)C1CCN(c2nc3ccccc3nc2C(F)(F)F)CC1,-6.9%,–
CCn1c(CN2CCC(C)CC2)nc2cc(NC(=O)c3ccccc3[N+](=O)[O-])ccc21,-14.8%,–

SMILES,"activity change, positive = activation",Potency
Cc1ccc(S(=O)(=O)N(Cc2nc(-c3ccc(Cl)cc3)no2)C2CCCCC2)cc1,-26.2%,–
COc1ccccc1NC(=O)C1=C(C)Nc2nc(SCC(=O)c3ccc(C)cc3)nn2C1c1ccccc1C (stereo not given),2.53%,–
Cc1ccc(OCC(=O)OCc2cc(=O)n3nc(C4CC4)sc3n2)cc1C,-14.4%,–
O=C(CSc1nccn1-c1ccc(F)cc1)Nc1cccc2ccccc12,-9.33%,–
CCCN(CCC)S(=O)(=O)c1ccc(C(=O)Nc2sc3c(c2C(=O)OC)CCN(CC)C3)cc1,-29.2%,–
CCCCC12CN3CC(C)(CN(C1)C3c1ccc(O)c(OC)c1)C2=O (stereo not given),0.462%,–
CCCC(=O)Nc1ccc(NC(=O)c2sc3ccccc3c2Cl)cc1,-35.3%,–
Cc1ccc(C)c(OCC(=O)Nc2sc3c(c2C#N)CCCC3)c1C,"-6.79% [at 11.5 µM, percent change from vehicle, -100% = no light]",–
Cc1cc(C)cc(NC(=O)Cn2c(=O)c3ccccc3n3nncc23)c1,-1.71%,–
CCSc1nnc2c(n1)OC(c1ccc(OCC(=O)O)cc1)Nc1ccccc1-2 (stereo not given),1.7%,–
Cc1ccc(NS(=O)(=O)c2ccc3c(c2)CC(=O)N3)cc1Cl,-22.4%,–
Cc1ccc2nc(-c3ccc(C)c(NC(=O)Cc4ccccc4)c3)oc2c1,-72.1%,–
COc1cccc(-n2ccn(CC(=O)NCc3ccc(C)cc3)c(=O)c2=O)c1,-4.99%,–
Cc1cccc(S(=O)(=O)c2cn(Cc3ccccc3)c3cc(N4CCOCC4)c(F)cc3c2=O)c1,-22%,–
COc1ccc2[nH]c3c(c2c1)CCN(C(=O)CCC1CCCC1)C3c1ccc(F)cc1 (stereo not given),-32.3%,–
COc1ccc(CNC(=O)Cn2nnc(-c3ccc(S(C)(=O)=O)cc3)n2)cc1,-10.6%,–
CCc1ccc(C2C(C(=O)Nc3ccccc3)=C(C)Nc3c(C(=O)Nc4ccc(C)cc4)cnn32)cc1 (stereo not given),-28.5%,–
CCOC(=O)c1oc2ccc(S(=O)(=O)n3nc(-c4ccccc4OC)cc3N)cc2c1C,-34%,–
CCCOC(=O)c1c(NC(=O)c2cc3nc(-c4ccc(OC)cc4)cc(C(F)(F)F)n3n2)sc2c1CCCC2,-19.6%,–
COc1cc(-c2nnn(CC(=O)NCc3ccccc3)n2)cc(OC)c1OC,-17.2%,–
O=C(Nc1cc(C(F)(F)F)ccc1Cl)c1cc2nc(-c3ccc4c(c3)OCO4)cc(C(F)(F)F)n2n1,13.7%,–
COc1ccc(NC(=O)CCc2nnc3n(CC(C)C)c(=O)c4ccccc4n23)cc1OC,-1.01%,–
